# Experimental data as given in paper PMC6689086.
# Columns and labels:
# [1] = biological target: ATP-dependent molecular chaperone HSC82 (UniProt P15108); test: mass-spectrometry hit list; affinity purification or IP with mass spectrometry
# [2] = biological target: Heat shock protein SSA1 (UniProt P10591); test: as above
# Chain of Heat shock protein SSA1 (P10591 whole entry): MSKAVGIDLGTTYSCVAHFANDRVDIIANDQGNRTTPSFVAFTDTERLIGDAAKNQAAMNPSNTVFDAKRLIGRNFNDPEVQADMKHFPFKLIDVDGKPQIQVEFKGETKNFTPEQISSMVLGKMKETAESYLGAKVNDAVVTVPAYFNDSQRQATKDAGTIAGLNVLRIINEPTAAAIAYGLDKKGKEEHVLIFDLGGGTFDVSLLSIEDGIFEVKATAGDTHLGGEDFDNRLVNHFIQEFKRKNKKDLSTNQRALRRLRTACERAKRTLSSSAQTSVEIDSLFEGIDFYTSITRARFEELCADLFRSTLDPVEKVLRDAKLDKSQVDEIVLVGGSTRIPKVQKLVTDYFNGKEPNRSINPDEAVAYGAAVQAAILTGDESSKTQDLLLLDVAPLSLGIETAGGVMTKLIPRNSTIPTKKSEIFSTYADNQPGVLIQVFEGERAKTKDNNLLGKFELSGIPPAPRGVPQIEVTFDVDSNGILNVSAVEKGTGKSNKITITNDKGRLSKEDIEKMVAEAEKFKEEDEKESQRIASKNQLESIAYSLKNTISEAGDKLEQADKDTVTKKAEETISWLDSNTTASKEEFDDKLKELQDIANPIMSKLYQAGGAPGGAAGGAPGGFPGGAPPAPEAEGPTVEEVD
# Chain of Heat shock protein SSA1, P10591 (P10591 whole entry): as above
# Chain of ATP-dependent molecular chaperone HSC82 (P15108 whole entry): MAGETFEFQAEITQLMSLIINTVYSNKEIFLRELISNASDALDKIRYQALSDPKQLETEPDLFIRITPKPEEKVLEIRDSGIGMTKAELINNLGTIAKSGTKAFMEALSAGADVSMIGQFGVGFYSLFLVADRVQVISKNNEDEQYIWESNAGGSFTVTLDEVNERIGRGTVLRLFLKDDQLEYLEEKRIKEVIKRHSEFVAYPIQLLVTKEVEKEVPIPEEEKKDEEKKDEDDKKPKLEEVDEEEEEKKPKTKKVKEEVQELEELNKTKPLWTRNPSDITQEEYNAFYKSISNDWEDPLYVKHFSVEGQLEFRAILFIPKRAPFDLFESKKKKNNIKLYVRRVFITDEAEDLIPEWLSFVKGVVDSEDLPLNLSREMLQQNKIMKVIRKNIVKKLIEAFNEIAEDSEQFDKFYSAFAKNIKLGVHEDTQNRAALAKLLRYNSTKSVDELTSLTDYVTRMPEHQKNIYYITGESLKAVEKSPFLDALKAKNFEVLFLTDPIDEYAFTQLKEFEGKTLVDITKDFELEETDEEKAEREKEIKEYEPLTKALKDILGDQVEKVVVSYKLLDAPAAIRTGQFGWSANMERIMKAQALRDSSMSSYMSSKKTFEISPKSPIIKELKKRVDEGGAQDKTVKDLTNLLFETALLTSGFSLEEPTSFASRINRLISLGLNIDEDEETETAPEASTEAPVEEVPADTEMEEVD
Substance,listed as a hit [1],listed as a hit [2]
"Heat shock protein SSA1, P10591",yes,–
"ATP-dependent molecular chaperone HSP82, P02829",–,yes
